The values that follow come from PubChem BioAssay (NCI).

Molecules are shown by their SMILES. This is part of a sample that, as a whole, favours compounds with a hit. Of some 79,000 tested, about 15% had one in any assay. A number with no mark means an inactive call. Cut-off read from the data, not from the text of the source: active = growth inhibition above about 70%; inactive = the rest.

One assay in a line: NCI Yeast Anticancer Drug Screen. Data for the rad50 strain (AID 155).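 Note: 0% = growth of vehicle-only cultures of the same strain.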 Particulars: S. cerevisiae rad50 strain growth inhibition; at 1.2 µM; active compounds read high. A digest of the protocol:
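Inhibition values express reduced yeast growth in compound-treated cultures relative to vehicle-treated controls.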
As for `O=[N+]([O-])c1cc[n+]([O-])cc1`, the growth inhibition was -6%.

Take `CC1(C)CC(=O)C(/C=N/c2nc(-c3ccccc3)cs2)=C(O)C1`: the growth inhibition was -5%.

For the molecule `Nc1nc(N)c2nc(CNc3ccc(C(=O)NC(CCC(=O)O)C(=O)O)cc3F)cnc2n1` (stereo unspecified), the growth inhibition was 7%.

For the molecule `COC(=O)CC1(O)C(/C=C/c2ccccc2)C(C(=O)OC)C(=O)C(C(=O)OC)C1C(=O)OC` (stereo unspecified), the growth inhibition is -1%.

Consider `CC(C)(C)c1ccc(NS(=O)(=O)c2ccc(N)cc2)cc1`, for which the growth inhibition was 4%.

With `CCN(CC)CCNc1ccc([N+](=O)[O-])c2nc3ccccc3c(N)c12`, the growth inhibition is 10%.

As to `CCCCN(CCCC)C(=O)/C=C/c1ccccc1`, the growth inhibition is -15%.

As for `O=c1[nH]c(-c2ccccc2)nc2c1sc1nc3ccccc3n12`, the growth inhibition was 11%.

`O=[N+]([O-])c1ccc2c(c1)/C(=N/N=C1c3ccccc3Cc3ccccc31)c1cc([N+](=O)[O-])cc([N+](=O)[O-])c1-2`: the growth inhibition is -10%.

`CC(C)C(C)/C=C\C(C)C1CCC2C3=CC=C4CC(O)CCC4(C)C3CCC21C` (stereo unspecified): the growth inhibition was -1%.

Take `O=C1Nc2ccc(Br)cc2C1=Nc1ccc2c(c1)OCO2`: the growth inhibition was -29%.

For the molecule `CCCCOCn1c(=O)[nH]c(=O)c2cc(Br)ccc21`, the growth inhibition was -35%.

As for `Cc1ccc(S/C(=C\C(=O)O)c2ccccc2)cc1`, the growth inhibition was 2%.

With `O=[N+]([O-])/C=C/c1cc(Cl)c(/C=C/[N+](=O)[O-])cc1Cl`, the growth inhibition is 33%.

Take `Cc1cc(S(=O)(=O)Nc2nnc3cnc4ccccc4n23)c(S)cc1Cl`: the growth inhibition is 0%.

For the molecule `O=C(/C=C/c1cc(Cl)cc(Cl)c1O)c1cccc(O)c1`, the growth inhibition was 1%.

`NC1CCCCC1N.Nc1c(N=Nc2ccc(-c3ccc(N=Nc4cc(S(=O)(=O)[O-])c5ccccc5c4N)cc3)cc2)cc(S(=O)(=O)[O-])c2ccccc12.[OH3+].[OH3+].[Pt+4]`: the growth inhibition was 2%.

For `COC(=O)CCC(NC(=S)N/N=C(\C)c1ccccn1)C(=O)OC` (stereo unspecified), the growth inhibition is 8%.

`NC(=O)C(=O)NNc1ccccc1`: the growth inhibition is 1%.

Regarding `COc1cc(C2SCC(=O)N2c2ccc(-c3ccc(-n4c(-c5ccccc5)nc5ccccc5c4=O)cc3)cc2)ccc1O` (stereo unspecified), the growth inhibition is -4%.

For the molecule `COc1ccc(/C=C/c2sc3ccccc3[n+]2CCCCI)cc1OC`, the growth inhibition is -2%.

With `Cc1c(C(C)C)cc(OCCO)cc1C(C)C`, the growth inhibition was -3%.

For the molecule `Cc1cc(NCCCCCCCCNc2cc(C)nc3cc(N)ccc23)c2ccc(N)cc2n1`, the growth inhibition was -39%.

Take `C=C(Cl)COC(=O)Nc1cccc(Cl)c1`: the growth inhibition was 8%.

Regarding `CC(=O)OC1CC2C(C)(C)C(=O)C=C[C@]2(C)C2CCC3(C)C(=CCC3[C@H](CO)C[C@H](O)C(=O)C(C)(C)O)[C@]12C` (stereo partly specified), the growth inhibition is -5%.

`COc1ccc(/C=C/C(=O)c2ccccc2)cc1OC`: the growth inhibition is 12%.

With `COc1c(O)c(C=O)c(Br)c(C=O)c1O`, the growth inhibition is 4%.

For the molecule `O=[N+]([O-])c1cc(Cl)cnc1Br`, the growth inhibition is 28%.

As for `Cc1ccc2c(c1)C1(SC(C)C(=O)N1c1ccc(Cl)cc1)C(=O)N2` (stereo unspecified), the growth inhibition was -2%.

In the case of `COc1cc(CSc2ccc(O)cc2)cc(O)c1O`, the growth inhibition is 3%.

Take `Cc1ccc2c3ccc4c(c3n(C)c2c1)C(=O)C=CC4=O`: the growth inhibition is -4%.

Turning to `O=C(Nc1ccc(Cl)cc1)Nc1nnc2nc(C(C(=O)c3cccc([N+](=O)[O-])c3Cl)c3nc4nnc(NC(=O)Nc5ccc(Cl)cc5)n4[nH]c3=O)c(=O)[nH]n12`, the growth inhibition is 1%.

`O=C(O)C1CC(c2ccccc2)=NN1c1ccccc1` (stereo unspecified): the growth inhibition is -10%.

For the molecule `CCCCc1ccc(-n2c(C)c(COC(=O)NC)c(COC(=O)NC)c2C)cc1`, the growth inhibition was -36%.

As to `CCC(=O)c1cc(C(=O)C(=S)SC)cc(C(=O)C(=S)SC)c1`, the growth inhibition is 1%.

Take `CCn1c(O)c(C=Nc2ccccc2)s/c1=N/Nc1nc(-c2ccccc2)cs1`: the growth inhibition was -2%.

Consider `Cc1ccccc1N=C(NO)c1ccccc1`, for which the growth inhibition was 8%.

As to `Cc1nc2ccccc2nc1NNc1ccccc1`, the growth inhibition was -6%.

The same assay, now with this note: S. cerevisiae rad50 strain growth inhibition; at 3.7 µM; active compounds read high.
Regarding `O=[N+]([O-])c1cc[n+]([O-])cc1`, the growth inhibition was -6%.

Turning to `CC1(C)CC(=O)C(/C=N/c2nc(-c3ccccc3)cs2)=C(O)C1`, the growth inhibition is -13%.

For `Nc1nc(N)c2nc(CNc3ccc(C(=O)NC(CCC(=O)O)C(=O)O)cc3F)cnc2n1` (stereo unspecified), the growth inhibition was 18%.

For `COC(=O)CC1(O)C(/C=C/c2ccccc2)C(C(=O)OC)C(=O)C(C(=O)OC)C1C(=O)OC` (stereo unspecified), the growth inhibition is -1%.

In the case of `CC(C)(C)c1ccc(NS(=O)(=O)c2ccc(N)cc2)cc1`, the growth inhibition was 3%.

As for `CCN(CC)CCNc1ccc([N+](=O)[O-])c2nc3ccccc3c(N)c12`, the growth inhibition is 14%.

For the molecule `CCCCN(CCCC)C(=O)/C=C/c1ccccc1`, the growth inhibition was -12%.

Consider `O=c1[nH]c(-c2ccccc2)nc2c1sc1nc3ccccc3n12`, for which the growth inhibition was 5%.

For the molecule `O=[N+]([O-])c1ccc2c(c1)/C(=N/N=C1c3ccccc3Cc3ccccc31)c1cc([N+](=O)[O-])cc([N+](=O)[O-])c1-2`, the growth inhibition is 60%.

In the case of `CC(C)C(C)/C=C\C(C)C1CCC2C3=CC=C4CC(O)CCC4(C)C3CCC21C` (stereo unspecified), the growth inhibition is 5%.

As for `O=C1Nc2ccc(Br)cc2C1=Nc1ccc2c(c1)OCO2`, the growth inhibition was -26%.

`CCCCOCn1c(=O)[nH]c(=O)c2cc(Br)ccc21`: the growth inhibition was -26%.

As to `Cc1ccc(S/C(=C\C(=O)O)c2ccccc2)cc1`, the growth inhibition is 4%.

With `O=[N+]([O-])/C=C/c1cc(Cl)c(/C=C/[N+](=O)[O-])cc1Cl`, the growth inhibition is 55%.

`Cc1cc(S(=O)(=O)Nc2nnc3cnc4ccccc4n23)c(S)cc1Cl`: the growth inhibition is 0%.

`O=C(/C=C/c1cc(Cl)cc(Cl)c1O)c1cccc(O)c1`: the growth inhibition was 16%.

On to `NC1CCCCC1N.Nc1c(N=Nc2ccc(-c3ccc(N=Nc4cc(S(=O)(=O)[O-])c5ccccc5c4N)cc3)cc2)cc(S(=O)(=O)[O-])c2ccccc12.[OH3+].[OH3+].[Pt+4]`, for which the growth inhibition is 1%.

`COC(=O)CCC(NC(=S)N/N=C(\C)c1ccccn1)C(=O)OC` (stereo unspecified): the growth inhibition was 3%.

Turning to `NC(=O)C(=O)NNc1ccccc1`, the growth inhibition was 6%.

`COc1cc(C2SCC(=O)N2c2ccc(-c3ccc(-n4c(-c5ccccc5)nc5ccccc5c4=O)cc3)cc2)ccc1O` (stereo unspecified): the growth inhibition was -1%.

Consider `COc1ccc(/C=C/c2sc3ccccc3[n+]2CCCCI)cc1OC`, for which the growth inhibition is -3%.

In the case of `Cc1c(C(C)C)cc(OCCO)cc1C(C)C`, the growth inhibition is 2%.

In the case of `Cc1cc(NCCCCCCCCNc2cc(C)nc3cc(N)ccc23)c2ccc(N)cc2n1`, the growth inhibition is -32%.

With `C=C(Cl)COC(=O)Nc1cccc(Cl)c1`, the growth inhibition was 27%.

`CC(=O)OC1CC2C(C)(C)C(=O)C=C[C@]2(C)C2CCC3(C)C(=CCC3[C@H](CO)C[C@H](O)C(=O)C(C)(C)O)[C@]12C` (stereo partly specified): the growth inhibition is -18%.

On to `COc1ccc(/C=C/C(=O)c2ccccc2)cc1OC`, for which the growth inhibition is 1%.

For the molecule `COc1c(O)c(C=O)c(Br)c(C=O)c1O`, the growth inhibition is 7%.

With `O=[N+]([O-])c1cc(Cl)cnc1Br`, the growth inhibition was 47%.

In the case of `Cc1ccc2c(c1)C1(SC(C)C(=O)N1c1ccc(Cl)cc1)C(=O)N2` (stereo unspecified), the growth inhibition was 1%.

As to `COc1cc(CSc2ccc(O)cc2)cc(O)c1O`, the growth inhibition was 6%.

As for `Cc1ccc2c3ccc4c(c3n(C)c2c1)C(=O)C=CC4=O`, the growth inhibition was -5%.

For the molecule `O=C(Nc1ccc(Cl)cc1)Nc1nnc2nc(C(C(=O)c3cccc([N+](=O)[O-])c3Cl)c3nc4nnc(NC(=O)Nc5ccc(Cl)cc5)n4[nH]c3=O)c(=O)[nH]n12`, the growth inhibition is 0%.

For the molecule `O=C(O)C1CC(c2ccccc2)=NN1c1ccccc1` (stereo unspecified), the growth inhibition was -11%.

On to `CCCCc1ccc(-n2c(C)c(COC(=O)NC)c(COC(=O)NC)c2C)cc1`, for which the growth inhibition was -30%.

`CCC(=O)c1cc(C(=O)C(=S)SC)cc(C(=O)C(=S)SC)c1`: the growth inhibition is 43%.

As for `CCn1c(O)c(C=Nc2ccccc2)s/c1=N/Nc1nc(-c2ccccc2)cs1`, the growth inhibition was 6%.

Consider `Cc1ccccc1N=C(NO)c1ccccc1`, for which the growth inhibition is 15%.

On to `Cc1nc2ccccc2nc1NNc1ccccc1`, for which the growth inhibition is -12%.
